We go through 1 molecule from the supplement of paper PMC8728848.

This is one part of a sample in which the strongest signals are shown more often than they occur.

Common to all, as to test: glycan array binding signal (z-score within array); higher = stronger binding
Holding throughout (conditions): glycan notation: IUPAC condensed, linker removed

In test [1] the target is Fuc(a1-2)Gal(b1-3)GalNAc(b1-3)Gal(a1-4)Gal(b1-4)Glc. A digest of the protocol:
(§1)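 Columns mapping to the same glycan were averaged after glycan names were converted to IUPAC-condensed notation. The data come from 3228 arrays in the Consortium for Functional Glycomics database, limited to those with an available protein sequence. Binding is reported as a within-array Z-score averaged across arrays of one protein sequence and across linkers.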

Test [2] concerns the target Fuc(a1-2)Gal(b1-3)GlcNAc6S. A digest of the protocol: as §1
Test [3] deals with Fuc(a1-2)Gal(b1-3)[Fuc(a1-4)]GlcNAc(b1-2)Man(a1-3)[Fuc(a1-2)Gal(b1-3)[Fuc(a1-4)]GlcNAc(b1-2)Man(a1-6)]Man(b1-4)GlcNAc(b1-4)[Fuc(a1-6)]GlcNAc(b1-4)[Fuc(a1-6)]GlcNAc. A digest of the protocol: as §1
In test [4] the target is Fuc(a1-2)Gal(b1-4)GlcNAc(b1-3)Gal(b1-4)GlcNAc(b1-3)Gal(b1-4)GlcNAc. Put shortly:
as §1

The target of test [5] is Fuc(a1-2)Gal6S(b1-4)Glc6S. A digest of the protocol:
as §1

The next test addresses Fuc(a1-2)[Gal(a1-3)]Gal. Put shortly:
as §1

Test [6] has as its target Fuc(a1-2)[GalNAc(a1-3)]Gal(b1-4)[Fuc(a1-3)]GlcNAc(b1-3)GalNAc. A digest of the protocol: as §1
Test [7] addresses Fuc(a1-3)[Gal3S(b1-4)]GlcNAc6S. A digest of the protocol: as §1
In a further test the target is Fuc(a1-4)GlcNAc. Put shortly:
as §1

In test [8] the target is Gal(a1-3)Gal(b1-4)GlcNAc(b1-2)Man(a1-3)[Gal(a1-3)Gal(b1-4)GlcNAc(b1-2)Man(a1-6)]Man(b1-4)GlcNAc(b1-4)GlcNAc. A digest of the protocol: as §1
For test [9], the target named is Gal(a1-3)Gal(b1-4)[Fuc(a1-3)]GlcNAc(b1-2)Man(a1-3)[Gal(a1-3)Gal(b1-4)[Fuc(a1-3)]GlcNAc(b1-2)Man(a1-6)]Man(b1-4)GlcNAc(b1-4)GlcNAc. Put shortly:
as §1

A further test has as its target Gal(a1-3)GalNAc. Put shortly:
as §1

Test [10] deals with Gal(a1-4)Gal(b1-4)GlcNAc(b1-2)Man(a1-3)[Gal(a1-4)Gal(b1-4)GlcNAc(b1-2)Man(a1-6)]Man(b1-4)GlcNAc(b1-4)GlcNAc. Put shortly:
as §1

In test [11] the target is Gal(a1-4)Gal(b1-4)GlcNAc(b1-3)Gal(b1-4)Glc. Put shortly: as §1
Test [12] concerns the target Gal(b1-3)GlcNAc(b1-3)Gal(b1-4)GlcNAc(b1-2)[Gal(b1-3)GlcNAc(b1-3)Gal(b1-4)GlcNAc(b1-6)]Man(a1-6)[Gal(b1-3)GlcNAc(b1-3)Gal(b1-4)GlcNAc(b1-2)Man(a1-3)]Man(b1-4)GlcNAc(b1-4)[Fuc(a1-6)]GlcNAc. A digest of the protocol: as §1
For test [13], the target named is Gal(b1-4)GalNAc(b1-3)[Fuc(a1-2)]Gal(b1-4)GlcNAc. A digest of the protocol:
as §1

Test [14] has as its target Gal(b1-4)GlcNAc(b1-2)[Gal(b1-4)GlcNAc(b1-6)]Man(a1-6)[Gal(b1-4)GlcNAc(b1-2)Man(a1-3)]Man(b1-4)GlcNAc(b1-4)[Fuc(a1-6)]GlcNAc. Put shortly:
as §1

Test [15] concerns the target Gal(b1-4)GlcNAc(b1-3)Gal(b1-3)GalNAc. Put shortly:
as §1

For test [16], the target named is Gal(b1-4)GlcNAc(b1-3)Gal(b1-4)GlcNAc(b1-2)Man(a1-3)[Gal(b1-4)GlcNAc(b1-3)Gal(b1-4)GlcNAc(b1-2)Man(a1-6)]Man(b1-4)GlcNAc(b1-4)GlcNAc. A digest of the protocol: as §1
Test [17] deals with Gal(b1-4)GlcNAc(b1-3)Gal(b1-4)GlcNAc(b1-2)Man(a1-3)[Gal(b1-4)GlcNAc(b1-3)Gal(b1-4)GlcNAc(b1-2)Man(a1-6)]Man(b1-4)GlcNAc(b1-4)[Fuc(a1-6)]GlcNAc. A digest of the protocol: as §1
The target in test [18] is Gal(b1-4)GlcNAc(b1-3)Gal(b1-4)GlcNAc(b1-3)Gal(b1-4)GlcNAc(b1-2)[Gal(b1-4)GlcNAc(b1-3)Gal(b1-4)GlcNAc(b1-3)Gal(b1-4)GlcNAc(b1-6)]Man(a1-6)[Gal(b1-4)GlcNAc(b1-3)Gal(b1-4)GlcNAc(b1-3)Gal(b1-4)GlcNAc(b1-2)Man(a1-3)]Man(b1-4)GlcNAc(b1-4)[Fuc(a1-6)]GlcNAc. Put shortly:
as §1

Test [19] deals with Gal(b1-4)GlcNAc(b1-3)Gal(b1-4)GlcNAc(b1-3)Gal(b1-4)GlcNAc(b1-3)Gal(b1-4)GlcNAc(b1-2)Man(a1-3)[Gal(b1-4)GlcNAc(b1-3)Gal(b1-4)GlcNAc(b1-3)Gal(b1-4)GlcNAc(b1-3)Gal(b1-4)GlcNAc(b1-2)Man(a1-6)]Man(b1-4)GlcNAc(b1-4)GlcNAc. A digest of the protocol: as §1

B1: PX9961A-pdi-456-24-456 (Parabacteroides distasonis) (protein)
chain: KTSSTQLPTIDAISSVADLTNAVNGVYEQQATEVGSYGAEFTLLADLRSGDFQSISTVNHAGPMYRYQTGKNDEMVYSFYKLFYNSLARLNNVLAAAENLEGADVDILKGELYAMRALYHFDLARVFAKLPSTTDMNDLGIVLSTEVYPTDYIGTRATLQQTYDQILKDIETALPLLSKDKQTGHINYWGALAIRARAYLYLEKNKEALADCKEIIASSPYKLYTRDEYIGAWDKEGTNEAIFEILVTPNYNAQRNSIGYFTHASGYGECAATESFLEELAKHPGDIRTELFAKETDNGYDGTYPQKYKGRDGQIYVNNPKVVRLSEVYLIAAEAALKAGDTSAAAGYMNTLRKNRIENYTDVASITLDDILLERRLELFTEGHTAWDAWRNGKSVNNKFVGEVKPGDYRTIMAIPIGEITVSRGQLIQNPGY
Regarding B1, the “glycan array binding signal (z-score)” value in [1] was -0.216; in test [2], 0.178; in test [3] it was 0.196; in test [4], -0.148; in test [5], -0.221; with Fuc(a1-2)[Gal(a1-3)]Gal it was 1.54. For the same molecule, the “glycan array binding signal (z-score)” value in test [6] is 0.753; in test [7], -0.41; with Fuc(a1-4)GlcNAc, 7.24; in [8], 0.21; in test [9], 0.63; with Gal(a1-3)GalNAc, -0.152. Further, the “glycan array binding signal (z-score)” value in test [10] was 0.514; in [11] it was 0.043; in test [12] it was 1.83; in test [13], -0.317; in [14] it was 2.12; in test [15], -0.575. In addition, the “glycan array binding signal (z-score)” value in test [16] was 2.2; in test [17] it was 2.48; in test [18], 2.11; in test [19], 0.035.
